# Data: the supplement of paper PMC10981050
# Tested on: MOLM14
# Assay: cell viability relative to vehicle control; higher = less cytotoxic
# Details: 10 µM; SRSF2 genotype: SRSF2 wt/wt
# How it was run: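 Mutant clones made by CRISPR editing and their isogenic wild-type counterparts, from four leukaemia lines, were exposed to a single 10 µM dose of each library compound for 48 h. The supernatant was then removed and CellTiter-Glo luminescence was read. Viability was reported as percent of the on-plate vehicle control.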
row,SMILES,cell viability [%]
1,Cc1cc(=O)oc2c(C=O)c(O)ccc12,109
2,Cc1oncc1C(=O)Nc1ccc(C(F)(F)F)cc1 [Leflunomide],98.3
3,CCn1c(C(=O)N(C2CC2)C2CC2)cc2c3c(ncn3C)c(Nc3cc(C)n(C)n3)nc21,38.5
4,CC(/C=C1\SC(=S)N(CC(=O)O)C1=O)=C\c1ccccc1 [Epalrestat],103
5,O=c1[nH]c(=O)n(C2CCCO2)cc1F (stereo not given),104
6,CC(C(=O)O)c1ccc2c(c1)Cc1cccnc1O2 (stereo not given) [Pranoprofen],105
7,CC1C(=O)OC2C(O)C34C5CC(C(C)(C)C)C36C(OC(=O)C6O)OC4(C(=O)O5)C12O (stereo not given) [Ginkgolide B],109
8,Cc1nc(N(C)C(=O)Cc2ccc(-c3ccccn3)cc2)sc1S(N)(=O)=O [Pritelivir (BAY 57-1293)],103
9,N[C@@H]1CCCN(c2c(/C=C3\SC(=O)NC3=O)cccc2-c2ccccc2)C1,105
10,CCCCNc1ncc(-c2ccc(CN3CCOCC3)cn2)c(NC2CCC(O)CC2)n1 (stereo not given),4.78
11,CCCc1cc(C(N)=S)ccn1 [Protionamide (Prothionamide)],102
12,CC(C(=O)O)c1ccc2c(c1)CC(=O)c1ccccc1S2 (stereo not given) [Zaltoprofen],98.8
13,COc1ccc2cc1Oc1ccc(cc1)C[C@H]1c3c(cc4c(c3Oc3cc5c(cc3OC)CCN(C)[C@@H]5C2)OCO4)CCN1C [Cepharanthine],26.7
14,CC(COc1ccccc1Cc1ccccc1)N1CCCCC1 (stereo not given) [Benproperine phosphate],88.2
15,Nc1nonc1C(=Nc1ccc(F)c(Cl)c1)NO,100
